Results published in PubChem BioAssay.
Calls of active or inactive are those of the source.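 How the source made its calls, unless noted: active means normalized viability below 100% at a tested concentration; inactive means the rest.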

Experiments:
[1] = P. berghei load reduction in hepatocytes – cell-based, HepG2, luciferase luminescence, HepG2 viability, primary screen (AID 624349; in the data active means parasite load remaining mostly below about 12%, no sharp cut-off; inactive means mostly above about 10%;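 further: 100% = mean of DMSO negative control wells on the same plate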); conditions: P. berghei liver stage in HepG2, luciferase luminescence, concentration not given here; parasite load remaining: stronger effect = lower value; viability: measured here: HepG2 viability without parasites
[2] = Wnt pathway potentiators raising nuclear beta-catenin – imaging, WNT3A-conditioned medium, mouse C2C12, NPC library, primary screen (AID 1117326; in the data active means nuclear beta-catenin stimulation mostly above about 4.2%, no sharp cut-off; inactive means mostly below about 10%); conditions: stronger effect = higher value
[3] = stimulators of insulin release from INS-1E, primary screen, cell-based, 5 mM glucose, NPC library (AID 1117329;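 active means compound raises insulin release from rat beta cells at 5 mM glucose, no numeric limit stated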); conditions: rat INS-1E insulin secretion, at 10 µM, stronger effect = higher value
[4] = growth inhibition of GSK3B-pretreated HCT116 cells – cell-based, CellTiter-Glo, 0.2 to 20 µM (AID 1117336;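 active means compounds lowering colon cancer cell viability after pretreatment blocking the GSK3B kinase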); conditions: HCT116 viability after GSK3B inhibitor, at 20 µM, stronger effect = higher value
[5] = inhibition of endothelial tube formation, primary screen, imaging, VEGF stimulated, CD31 staining, tube area, NPC library (AID 1117340;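 active means compound that reduces growth-factor-driven endothelial tube area in a mixed cell culture, no cutoff stated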); conditions: VEGF-stimulated ADSC/ECFC co-culture, at 10 µM, stronger effect = higher value
[6] = GLP1 release stimulators, primary, NCI-H716, NPC library (AID 1117341;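 active means compound raises GLP1 secretion from the human gut endocrine cells, with no numeric limit stated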); conditions: NCI-H716 cells, at 10 µM, stronger effect = higher value
[7] = HCT116 colon cancer cell growth inhibition, primary screen, CellTiter-Glo luminescence, NPC library (AID 1117342;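 active means compounds that lower survival of HCT116 colon cancer cells in the luminescence readout, no numeric limit stated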); conditions: at 20 µM (top of the series)
[8] = reduced SW480 viability measured with CellTiter-Glo, NPC library, primary (AID 1117343;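 active means compounds that lower viability of the colon cancer cells in the luminescence readout, with no numeric limit stated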); conditions: CellTiter-Glo luminescence; at 20 µM (top of the series) unless noted
[9] = NPC library primary testing for decreased DLD-1 cell viability via CellTiter-Glo (AID 1117346;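 active means compounds that lower survival of DLD-1 colon cancer cells in the luminescence readout, no cutoff given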); conditions: DLD-1 viability, CellTiter-Glo luminescence; at 20 µM (top of the series)
[10] = EMT-state selective cytotoxicity in co-culture – imaging, PC-3E GFP, TEM4-18 mCherry, primary screen (AID 1345086;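 active means compounds killing one labelled cell type while sparing the other, by normalised counts and ratio limits, not self-fluorescent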;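 on all read-outs here: cells exposed to compound for 72 h before imaging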;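 on red/green cell ratio (normalised): normalised mesenchymal count divided by normalised epithelial count so high means epithelial killing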); conditions: PC-3E GFP / TEM4-18 mCherry co-culture, imaging cell counts, at 1 µM; for red/green cell ratio (normalised): actives lie on both sides, counts scaled to control wells, 1 = unselective
[11] = viability loss with induced miR-34 in A549 – imaging, A549 dox-inducible miR-34, nuclei and caspase counts, primary screen (AID 1347080;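 active means compounds whose cell count with miR-34 switched on is under 0.7 times the count with it off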); conditions: A549 miR-34 inducible, Hoechst nuclei count, 48 h
[12] = MELAS cybrid and Rieske KO viability enhancers – cell-based, MELAS cybrids, Rieske KO mouse fibroblasts, CellTiter-Glo, primary screen (AID 1508586;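 active means mean z-score across replicates of 1.96 or higher in either the MELAS or the Rieske mutant cell line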;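 further: z relative to plate mean and SD of compound and empty wells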); conditions: low glucose
[13] = drug combination growth inhibition, ovarian cancer – cell-based, oncology-focused library, rucaparib conditional, profiling panel (AID 1508598); conditions: patient-derived ovarian cancer cells, CellTiter-Glo viability, 144 h, stronger effect = lower value
[14] = target: NAD(+) hydrolase SARM1 (Homo sapiens) (UniProt Q6SZW1); assay: blocking NAD cleavage by SARM1 SAM-TIR – cell lysate, NAD-Glo luminescence (AID 1508614;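 active means compound whose remaining NAD level is above about 45 nM, limit read from the data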); conditions: SAM-TIR HEK293T lysate NADase, at 1 µM, stronger effect = higher value
Chain of NAD(+) hydrolase SARM1 (Homo sapiens) (Q6SZW1 whole entry, looked up): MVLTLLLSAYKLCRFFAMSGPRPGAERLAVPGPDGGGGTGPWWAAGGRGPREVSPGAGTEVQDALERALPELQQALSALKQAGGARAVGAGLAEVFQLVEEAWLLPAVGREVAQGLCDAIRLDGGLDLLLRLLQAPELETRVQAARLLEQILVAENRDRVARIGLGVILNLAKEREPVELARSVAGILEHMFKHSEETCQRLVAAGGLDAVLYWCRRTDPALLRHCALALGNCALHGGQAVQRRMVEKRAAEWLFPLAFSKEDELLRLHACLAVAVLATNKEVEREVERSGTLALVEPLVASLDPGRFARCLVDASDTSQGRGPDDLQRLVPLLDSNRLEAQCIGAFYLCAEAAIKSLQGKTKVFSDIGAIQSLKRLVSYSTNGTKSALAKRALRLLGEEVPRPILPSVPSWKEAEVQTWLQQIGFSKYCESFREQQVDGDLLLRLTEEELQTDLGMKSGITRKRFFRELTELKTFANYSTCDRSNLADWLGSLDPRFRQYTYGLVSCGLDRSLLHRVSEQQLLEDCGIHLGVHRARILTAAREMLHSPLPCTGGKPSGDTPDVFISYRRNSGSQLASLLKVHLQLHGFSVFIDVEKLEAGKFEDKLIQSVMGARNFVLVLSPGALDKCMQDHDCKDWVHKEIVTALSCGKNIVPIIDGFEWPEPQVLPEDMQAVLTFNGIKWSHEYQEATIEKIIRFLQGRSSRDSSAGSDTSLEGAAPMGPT

[15] = growth inhibition, single agent or in combination, cell-based, chromothripsis tumors, cisplatin or BGB combos (AID 1671449; in the data active means inhibition above about 80%;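 further: cells exposed for 96 hours; 0% = vehicle DMSO and 100% = killing by high DMSO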); conditions: LFS_MB_P medulloblastoma cells
[16] = growth inhibition, single agent and combos, cell-based, chromothripsis tumors, cisplatin or BGB combos (AID 1671450; in the data active means inhibition above about 80%;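 further: cells exposed to compound for four days; 0% = vehicle DMSO and 100% = cell killing by high DMSO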); conditions: HDN33 neuroblastoma cells, stronger effect = higher value
[17] = growth inhibition, single agents and combos, ICB984, cell-based, cisplatin or BGB combos, synergistic combos for chromothripsis tumors (AID 1671451; call rule not given here;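 further: cells exposed for 96 hours before readout; 0% = vehicle DMSO and 100% = killing by high DMSO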); conditions: ICB984 medulloblastoma cells, drug combinations, stronger effect = higher value
[18] = growth inhibition, single agents and combos, HTB85, cell-based, BGB or cisplatin IC20 combos, synergistic combos for chromothripsis tumors (AID 1671453; in the data active means inhibition above about 80%;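 further: cells exposed for 96 hours before readout; 0% = vehicle DMSO and 100% = high DMSO killing control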); conditions: HTB85 osteosarcoma cells, drug combinations, stronger effect = higher value
[19] = growth inhibition, MDA-MB-436, cell-based, BGB or cisplatin combos, synergistic combos for chromothripsis tumors (AID 1671458; call rule not given here;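 further: cells exposed for 96 hours; 0% = vehicle DMSO and 100% = killing by high DMSO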); conditions: MDA-MB-436 breast carcinoma growth inhibition, drug combinations, stronger effect = higher value
[20] = measured here: epithelial PC-3E GFP cell survival
[21] = measured here: mesenchymal TEM4-18 mCherry cell survival

## COc1c(C)c2c(c(O)c1C/C=C(\C)CCC(=O)OCCN1CCOCC1)C(=O)OC2
[1]
  parasite load remaining: 10.4% (inactive)
  viability: 140%
[2]; at 10 µM
  nuclear beta-catenin stimulation: 19.6% (inactive)
[2]; stimulation, at 2 µM
  nuclear beta-catenin stimulation: 28.6%
[3]
  insulin secretion stimulation: 1.7% (inactive)
[4]
  viability decrease: 98.3% (active)
[5]
  tube area decrease: 79.8% (active)
[6]
  GLP1 secretion stimulation: 0.3% (inactive)
[7]
  inhibition of viability: 83.9% (active)
[8]
  viability decrease (inhibition): 71.8% (active)
[9]
  viability decrease (inhibition): 53.3% (active)
[10]
  red/green cell ratio (normalised): 0.71 (inactive)
[10]; [20]
  normalised cell number: 1.24
[10]; [21]
  normalised cell number: 0.88
[11]; stronger effect = lower value, cell number ratio, induced over uninduced
  fold change: 0.954 (inactive)
[11]; measured here: relative caspase fold change +Dox/-Dox
  fold change: 1.15
[11]; measured here: total cells with miR-34 induction, stronger effect = lower value
  cell count: 3090
[11]; measured here: total cells without miR-34 induction
  cell count: 3240
[12]; MELAS cybrid survival, CellTiter-Glo 48 h, stronger effect = higher value
  z-score: -0.954 (inactive)
[12]; Rieske KO mouse fibroblast survival, CellTiter-Glo 72 h
  z-score: 1.62
[13]; at 0.000305 µM, OCI-C5x cells, with rucaparib 10 µM, 100% = cells with rucaparib alone
  viability: 104% (inactive)
[13]; at 0.000305 µM, OCI-C5x cells, without rucaparib
  viability: 112% (inactive)
[13]; at 0.000305 µM, OCI-P5x cells, with rucaparib 20 µM, 100% = cells with rucaparib alone
  viability: 90.9% (active)
[13]; at 0.000305 µM, OCI-P5x cells, without rucaparib
  viability: 100% (inactive)
[13]; at 0.00122 µM, OCI-C5x cells, with rucaparib 10 µM, 100% = cells with rucaparib alone
  viability: 119% (inactive)
[13]; at 0.00122 µM, OCI-C5x cells, without rucaparib
  viability: 108% (inactive)
[13]; at 0.00122 µM, OCI-P5x cells, with rucaparib 20 µM, 100% = cells with rucaparib alone
  viability: 95.2% (active)
[13]; at 0.00122 µM, OCI-P5x cells, without rucaparib
  viability: 104% (inactive)
[13]; at 0.00488 µM, OCI-C5x cells, with rucaparib 10 µM, 100% = cells with rucaparib alone
  viability: 122% (inactive)
[13]; at 0.00488 µM, OCI-C5x cells, without rucaparib
  viability: 110% (inactive)
[13]; at 0.00488 µM, OCI-P5x cells, with rucaparib 20 µM, 100% = cells with rucaparib alone
  viability: 101% (inactive)
[13]; at 0.00488 µM, OCI-P5x cells, without rucaparib
  viability: 108% (inactive)
[13]; at 0.0195 µM, OCI-C5x cells, with rucaparib 10 µM, 100% = cells with rucaparib alone
  viability: 115% (inactive)
[13]; at 0.0195 µM, OCI-C5x cells, without rucaparib
  viability: 113% (inactive)
[13]; at 0.0195 µM, OCI-P5x cells, with rucaparib 20 µM, 100% = cells with rucaparib alone
  viability: 108% (inactive)
[13]; at 0.0195 µM, OCI-P5x cells, without rucaparib
  viability: 109% (inactive)
[13]; at 0.0781 µM, OCI-C5x cells, with rucaparib 10 µM, 100% = cells with rucaparib alone
  viability: 146% (inactive)
[13]; at 0.0781 µM, OCI-C5x cells, without rucaparib
  viability: 149% (inactive)
[13]; at 0.0781 µM, OCI-P5x cells, with rucaparib 20 µM, 100% = cells with rucaparib alone
  viability: 107% (inactive)
[13]; at 0.0781 µM, OCI-P5x cells, without rucaparib
  viability: 87.7% (active)
[13]; at 0.313 µM, OCI-C5x cells, with rucaparib 10 µM, 100% = cells with rucaparib alone
  viability: 172% (inactive)
[13]; at 0.313 µM, OCI-C5x cells, without rucaparib
  viability: 147% (inactive)
[13]; at 0.313 µM, OCI-P5x cells, with rucaparib 20 µM, 100% = cells with rucaparib alone
  viability: 89.1% (active)
[13]; at 0.313 µM, OCI-P5x cells, without rucaparib
  viability: 63.2% (active)
[13]; at 1.25 µM, OCI-C5x cells, with rucaparib 10 µM, 100% = cells with rucaparib alone
  viability: 157% (inactive)
[13]; at 1.25 µM, OCI-C5x cells, without rucaparib
  viability: 110% (inactive)
[13]; at 1.25 µM, OCI-P5x cells, with rucaparib 20 µM, 100% = cells with rucaparib alone
  viability: 74.3% (active)
[13]; at 1.25 µM, OCI-P5x cells, without rucaparib
  viability: 42.1% (active)
[13]; at 5 µM, OCI-C5x cells, with rucaparib 10 µM, 100% = cells with rucaparib alone
  viability: 69% (active)
[13]; at 5 µM, OCI-C5x cells, without rucaparib
  viability: 52.7% (active)
[13]; at 5 µM, OCI-P5x cells, with rucaparib 20 µM, 100% = cells with rucaparib alone
  viability: 52.6% (active)
[13]; at 5 µM, OCI-P5x cells, without rucaparib
  viability: 30.9% (active)
[14]
  remaining NAD: 10 nM (inactive)

## CN1CCN(c2c(F)cc3c(=O)c(C(=O)O)cn4c3c2OCN4C)CC1
[2]; at 10 µM
  nuclear beta-catenin stimulation: -0.6% (inactive)
[2]; stimulation, at 2 µM
  nuclear beta-catenin stimulation: -2.1%
[3]
  insulin secretion stimulation: -0.9% (inactive)
[4]
  viability decrease: 7.3% (inactive)
[5]
  tube area decrease: -6.4% (inactive)
[6]
  GLP1 secretion stimulation: -0.1% (inactive)
[7]
  inhibition of viability: 1.5% (inactive)
[8]
  viability decrease (inhibition): -15.8% (inactive)
[9]
  viability decrease (inhibition): -5% (inactive)
[10]
  red/green cell ratio (normalised): 0.85 (inactive)
[10]; [20]
  normalised cell number: 1.17
[10]; [21]
  normalised cell number: 1
[15]; at 0.5 µM, stronger effect = higher value
  inhibition: -17.7% (inactive)
[15]; measured here: combination with BGB IC20, at 0.005 µM
  inhibition: -16.9%
[15]; measured here: combination with BGB IC40, at 0.005 µM
  inhibition: -17.4%
[15]; measured here: combination with BGB IC40, at 0.05 µM
  inhibition: -36.9%
[15]; measured here: combination with cisplatin, at 0.5 µM, stronger effect = higher value
  inhibition: -51.4%
[15]; measured here: combination with cisplatin, at 5 µM, stronger effect = higher value
  inhibition: -32.3%
[16]; BGB combo, at 5 µM
  inhibition: 5.71%
[16]; at 0.5 µM
  inhibition: -7.25% (inactive)
[16]; cisplatin combo, at 5 µM
  inhibition: -1.82%
[16]; measured here: with BGB IC20 combination, at 0.5 µM
  inhibition: 5.2%
[16]; measured here: with cisplatin IC20 combination, at 0.5 µM
  inhibition: -12.1%
[16]; single agent, at 5 µM
  inhibition: -9.4%
[17]; BGB IC20 combo, at 0.005 µM
  inhibition: 9.65%
[17]; BGB IC40 combo, at 0.005 µM
  inhibition: -1.21%
[17]; BGB IC40 combo, at 0.05 µM
  inhibition: 1.28%
[17]; at 0.5 µM
  inhibition: -28.8% (inactive)
[17]; cisplatin combo, at 0.05 µM
  inhibition: -1.48%
[17]; cisplatin combo, at 0.5 µM
  inhibition: -25.3%
[17]; cisplatin combo, at 5 µM
  inhibition: -7.68%
[17]; measured here: 5 uM single agent, at 5 µM
  inhibition: -17.3%
[18]; at 0.5 µM
  inhibition: -12.7% (inactive)
[18]; measured here: with BGB IC20, at 0.5 µM
  inhibition: -22.2%
[18]; measured here: with BGB IC20, at 5 µM
  inhibition: -21.7%
[18]; measured here: with cisplatin IC20, at 0.5 µM
  inhibition: -26.4%
[18]; measured here: with cisplatin IC20, at 5 µM
  inhibition: -29.4%
[18]; single agent, at 5 µM
  inhibition: -8.81%
[19]; at 0.5 µM
  inhibition: -16.5% (inactive)
[19]; measured here: BGB combination, at 0.5 µM
  inhibition: -13.3%
[19]; measured here: BGB combination, at 5 µM
  inhibition: -9.95%
[19]; measured here: cisplatin combination, at 0.5 µM
  inhibition: -29.6%
[19]; measured here: cisplatin combination, at 5 µM
  inhibition: -33.2%
